This passage reports outcome and AC50 results from PubChem BioAssay (EPA / NIEHS).

A short description of assay [1]: ATG_NFI_CIS: Attagene CIS-FACTORIAL HepG2 Assay for human Nuclear Factor I (NFI) (AID 2282989). The note with it: HepG2 cis-regulatory reporter, NFI response element transcription; actives raise or lower the signal. In a few lines: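 Reporter transcription driven by endogenous transcription factors in HepG2 cells; 24 h treatment. Quantitation by labelled RT-PCR fragments on capillary electrophoresis, gain- or loss-of-signal relative to DMSO.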

Assay [2] deals with Myc proto-oncogene protein (Homo sapiens) (UniProt P01106). Put plainly: ATG_Myc_CIS: Attagene CIS-FACTORIAL HepG2 Assay for human Myelocytomatosis (Myc) Proto-Oncogene Transcription Factor (AID 2282990). The conditions noted are these: HepG2, Attagene cis-reporter transcription factor activity; actives raise or lower the signal. In a few lines: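 HepG2 cells transiently transfected with multiple cis-promoter-driven reporter transcription units, so endogenous TF activity is read. After 24 h compound exposure, reporter mRNA was quantified by RT-PCR, 6-FAM labelling, HpaI digestion and capillary electrophoresis; bidirectional fit versus DMSO.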
Chain of Myc proto-oncogene protein (Homo sapiens) (P01106 whole entry, looked up): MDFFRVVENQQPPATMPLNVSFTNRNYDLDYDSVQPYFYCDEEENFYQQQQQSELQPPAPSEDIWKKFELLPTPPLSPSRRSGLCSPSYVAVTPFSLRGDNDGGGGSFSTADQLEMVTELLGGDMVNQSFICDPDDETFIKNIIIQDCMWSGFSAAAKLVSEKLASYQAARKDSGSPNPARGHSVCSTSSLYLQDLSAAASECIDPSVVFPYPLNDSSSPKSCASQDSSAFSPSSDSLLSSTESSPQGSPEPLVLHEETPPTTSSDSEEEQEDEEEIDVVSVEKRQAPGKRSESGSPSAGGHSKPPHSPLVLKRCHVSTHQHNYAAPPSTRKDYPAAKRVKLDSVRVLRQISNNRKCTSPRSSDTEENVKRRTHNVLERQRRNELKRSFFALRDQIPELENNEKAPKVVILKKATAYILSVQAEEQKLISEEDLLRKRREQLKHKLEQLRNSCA

The nature of assay [3]: ATG_NF_kB_CIS: Attagene CIS-FACTORIAL HepG2 Assay for human Nuclear Factor Kappa B (NF-kB) (AID 2282991). The conditions noted are these: HepG2 Attagene cis-factorial NF-kB reporter mRNA; actives raise or lower the signal. The method in brief: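 Read-out: reporter transcript levels quantified by RT-PCR plus capillary electrophoresis of 6-FAM-labelled, HpaI-cut fragments. Transfected HepG2 cells, 24 h compound exposure, endogenous NF-kB-driven cis element; gain or loss scored versus DMSO.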

Assay [4] can be described thus: ATG_NRF2_ARE_CIS: Attagene CIS-FACTORIAL HepG2 Assay for human Nuclear Factor Erythroid 2 Related Factor 2 (NFR2) response to Antioxidant Response Elements (ARE) (AID 2282992).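 For AC50: reporter mRNA level measured by RT-PCR and capillary electrophoresis fluorescence.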 The note with it: HepG2 Attagene ARE/NRF2 reporter, transcription factor activity; actives raise or lower the signal. The method in brief:
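Fluorescence intensity of reporter-specific cDNA fragments, separated by capillary electrophoresis, reflects mRNA induction in transfected HepG2 cells at 24 h. Activity is fitted bidirectionally, DMSO serving as baseline.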

The nature of assay [5]: ATG_Oct_MLP_CIS: Attagene CIS-FACTORIAL HepG2 Assay for human Octamer-Binding Transcription Factor (Oct) (AID 2282993). The conditions noted are these: HepG2 Attagene cis-factorial Oct reporter, mRNA; actives raise or lower the signal. The method in brief:
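Transfected HepG2 cells, 24 h treatment. Reporter mRNA quantified by RT-PCR–capillary electrophoresis; bidirectional fitting against DMSO.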

The target of assay [6] is Cellular tumor antigen p53 (Homo sapiens) (UniProt P04637). Put plainly: ATG_p53_CIS: Attagene CIS-FACTORIAL HepG2 Assay for human p53 Transcription Factor (AID 2282994). The note with it: HepG2 p53 cis-element reporter, Attagene mRNA; actives raise or lower the signal. In a few lines: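 Transiently transfected HepG2 (multiple cis reporter transcription units); exposure 24 h; reporter RNA via RT-PCR, 6-FAM extension, 2 h HpaI digest at 37 C, CE detection; DMSO baseline.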
Chain of Cellular tumor antigen p53 (Homo sapiens) (P04637 whole entry, looked up): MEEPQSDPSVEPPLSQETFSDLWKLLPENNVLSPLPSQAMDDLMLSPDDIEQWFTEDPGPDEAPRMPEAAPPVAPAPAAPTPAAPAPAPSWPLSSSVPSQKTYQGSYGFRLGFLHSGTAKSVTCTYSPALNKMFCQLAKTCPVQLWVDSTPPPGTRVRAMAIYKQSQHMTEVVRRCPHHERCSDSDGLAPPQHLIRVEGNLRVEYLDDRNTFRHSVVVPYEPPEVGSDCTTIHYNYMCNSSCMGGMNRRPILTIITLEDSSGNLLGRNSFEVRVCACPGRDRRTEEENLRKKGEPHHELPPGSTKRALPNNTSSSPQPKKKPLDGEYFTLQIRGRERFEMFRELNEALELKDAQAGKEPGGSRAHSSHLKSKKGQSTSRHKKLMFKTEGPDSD

Assay [7] can be described thus: BSK_3C_TissueFactor: BioMAP Diversity Plus: 3C Assay for Tissue Factor Biomarker Activity (AID 2282997). The conditions noted are these: BioMAP 3C HUVEC, tissue factor biomarker readout; actives raise or lower the signal. In a few lines:
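After a 24 h chemical exposure of primary human umbilical vein endothelial cells, Tissue Factor levels were quantified by ELISA.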

Assay [8] in a line: BSK_3C_uPAR: BioMAP Diversity Plus: 3C Assay for Urokinase-type plasminogen activator receptor (uPAR) Biomarker Activity (AID 2282998). The note with it: BioMAP 3C HUVEC, uPAR biomarker ELISA; actives raise or lower the signal. In a few lines: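 Readout: ELISA for surface uPAR. System: human umbilical vein endothelial primary cells, 24 h after chemical exposure. Analysis: bidirectional fit, DMSO baseline.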
(In general: In an ELISA, binding on a coated surface is turned into a signal by an enzyme label.)

A short description of assay [9]: BSK_3C_VCAM1: BioMAP Diversity Plus: 3C Assay for Vascular cell adhesion molecule 1 (VCAM1) Biomarker Activity (AID 2282999). The note with it: BioMAP 3C HUVEC, VCAM1 ELISA, cytokine-stimulated; actives raise or lower the signal. The method in brief: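 Vascular primary endothelium (human umbilical vein) was exposed to chemicals and assayed 24 h later. VCAM-1 levels came from ELISA, with DMSO serving as baseline for bidirectional fitting.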

Assay [10] can be described thus: BSK_4H_Eotaxin3: BioMAP Diversity Plus: 4H Assay for Eotaxin 3 Biomarker Activity (AID 2283000).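 For outcome: CCL26 protein level quantified by ELISA in parallel with SRB cytotoxicity check.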 The conditions noted are these: primary human endothelial cells (HUVEC); actives raise or lower the signal. The method in brief:
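Chemicals were added to human umbilical vein endothelium cultures, and Eotaxin-3 was quantified by ELISA at 24 h. Values were derived by bidirectional fitting with DMSO serving as negative control and activity baseline.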

In assay [11] the target is human Peroxisome Proliferator-activated Receptor delta (PPARd), PPARD (gene 5467) (UniProt Q03181). The assay can be described thus: ATG_PPARd_TRANS: Attagene TRANS-FACTORIAL HepG2 Assay for human Peroxisome Proliferator-activated Receptor delta (PPARd) (AID 2283002; active = hit-call score of the fitted dose curve at least 0.9, where 1 is the maximum). The method in brief: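 HepG2 cells transiently transfected with multiplexed GAL4-UAS reporter units and exogenous chimeric NR-Gal4 proteins; 24 h compound exposure. Reporter mRNA measured by RT-PCR, 6-FAM labelling, HpaI digestion and capillary electrophoresis; gain of signal versus DMSO.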
Chain of human Peroxisome Proliferator-activated Receptor delta (PPARd), PPARD (gene 5467) (Q03181 whole entry, looked up, the tested form may be a part): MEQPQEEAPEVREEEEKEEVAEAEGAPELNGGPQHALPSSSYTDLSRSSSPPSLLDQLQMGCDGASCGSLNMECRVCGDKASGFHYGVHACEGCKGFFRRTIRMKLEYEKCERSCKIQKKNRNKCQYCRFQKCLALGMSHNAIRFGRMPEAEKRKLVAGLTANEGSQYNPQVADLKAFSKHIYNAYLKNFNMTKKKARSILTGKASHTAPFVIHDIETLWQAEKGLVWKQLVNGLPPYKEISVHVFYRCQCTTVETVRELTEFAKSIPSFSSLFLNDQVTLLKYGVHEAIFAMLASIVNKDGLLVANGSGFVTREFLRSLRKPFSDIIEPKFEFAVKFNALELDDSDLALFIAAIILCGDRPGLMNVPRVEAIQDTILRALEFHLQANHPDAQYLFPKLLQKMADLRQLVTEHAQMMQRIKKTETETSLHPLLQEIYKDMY

Read-out in assay [12]: Intercellular Adhesion Molecule 1 (ICAM1), ICAM1 (gene 3383)
Put plainly: BSK_3C_ICAM1: BioMAP Diversity Plus: 3C Assay for Intercellular Adhesion Molecule 1 (ICAM1) Biomarker Activity (AID 2283003). The conditions noted are these: primary human endothelial cells (HUVEC); actives raise or lower the signal. In a few lines: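 ELISA readout of ICAM1 in human umbilical vein endothelial cells in the 3C system, taken 24 h post-dose. Gain or loss of signal versus DMSO was fitted in both directions, with SRB total-protein staining run in parallel.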

A short description of assay [13]: BSK_3C_Proliferation: Cell Proliferation Assessment in the BioMAP Diversity Plus: 3C Assay (AID 2283006).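 Note: potency may reflect either rise or fall in cell number versus DMSO.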 The conditions noted are these: primary human endothelial cells (HUVEC). The method in brief:
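Proliferation as total protein: sulforhodamine B (0.1%) stain of TCA-fixed subconfluent human umbilical vein endothelial cells, absorbance 560 nm, 48 h after dosing. Activity fitted in both directions against DMSO baseline.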

Assay [14] deals with Peroxisome proliferator-activated receptor gamma (Homo sapiens) (UniProt P37231). Put plainly: ATG_PPARg_TRANS: Attagene TRANS-FACTORIAL HepG2 Assay for human Peroxisome Proliferator-activated Receptor-gamma (PPARg) (AID 2283007; active = hit-call score of the fitted dose curve at least 0.9, where 1 is the maximum). The method in brief: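 Read-out: reporter mRNA induction, detected by fluorescence after RT-PCR and capillary electrophoresis. Transiently transfected human HepG2 liver cells carrying a chimeric NR-Gal4 construct were dosed for 24 h; activity was fitted upward relative to DMSO.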
Chain of Peroxisome proliferator-activated receptor gamma (Homo sapiens) (P37231 whole entry, looked up, the tested form may be a part): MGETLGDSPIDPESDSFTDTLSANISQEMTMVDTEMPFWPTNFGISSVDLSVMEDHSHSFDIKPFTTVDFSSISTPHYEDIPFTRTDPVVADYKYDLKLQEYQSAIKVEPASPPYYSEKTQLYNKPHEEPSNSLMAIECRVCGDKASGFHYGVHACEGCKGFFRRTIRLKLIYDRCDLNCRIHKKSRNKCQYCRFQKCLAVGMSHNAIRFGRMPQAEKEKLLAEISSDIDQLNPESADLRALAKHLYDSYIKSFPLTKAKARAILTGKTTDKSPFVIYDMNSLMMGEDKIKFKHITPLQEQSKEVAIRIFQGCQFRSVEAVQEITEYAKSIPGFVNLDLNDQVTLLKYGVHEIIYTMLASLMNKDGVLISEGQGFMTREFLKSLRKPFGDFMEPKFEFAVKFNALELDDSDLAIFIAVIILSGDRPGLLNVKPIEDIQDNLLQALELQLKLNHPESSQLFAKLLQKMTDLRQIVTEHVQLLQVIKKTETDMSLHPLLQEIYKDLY

Assay [15] has as its target Nuclear receptor subfamily 1 group I member 2 (Homo sapiens) (UniProt O75469). The assay can be described thus: ATG_PXR_TRANS: Attagene TRANS-FACTORIAL HepG2 Assay for human Pregnane X Receptor (PXR) (AID 2283008; active = hit-call score of the fitted dose curve at least 0.9, where 1 is the maximum). In a few lines:
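Transient HepG2 transfectants carrying multiplexed reporter transcription units; PXR activity read through a Gal4 chimera. 24 h exposure. RT-PCR/CE fluorescence; upward curve fit referenced to DMSO.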

For assay [16], the target named is human Peroxisome Proliferator-activated Receptor alpha (PPARa), PPARA (gene 5465) (UniProt Q07869). Put plainly: ATG_PPARa_TRANS: Attagene TRANS-FACTORIAL HepG2 Assay for human Peroxisome Proliferator-activated Receptor alpha (PPARa) (AID 2283001; active = hit-call score of the fitted dose curve at least 0.9, where 1 is the maximum). In a few lines:
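Cells (HepG2) are transfected with multiple reporter transcription units, exposed to chemical for 24 h, then total RNA is reverse-transcribed and amplified. Labelled products are quantified by capillary electrophoresis; induction is referenced to DMSO.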

Results filed as inconclusive are left out. Calls of active or inactive are those of the source. Rule for the calls, unless noted: active = hit-call score of the fitted dose curve at least 0.9, where 1 is the maximum; inactive = score below 0.9.

Chain of Nuclear receptor subfamily 1 group I member 2 (Homo sapiens) (O75469 whole entry, looked up, the tested form may be a part): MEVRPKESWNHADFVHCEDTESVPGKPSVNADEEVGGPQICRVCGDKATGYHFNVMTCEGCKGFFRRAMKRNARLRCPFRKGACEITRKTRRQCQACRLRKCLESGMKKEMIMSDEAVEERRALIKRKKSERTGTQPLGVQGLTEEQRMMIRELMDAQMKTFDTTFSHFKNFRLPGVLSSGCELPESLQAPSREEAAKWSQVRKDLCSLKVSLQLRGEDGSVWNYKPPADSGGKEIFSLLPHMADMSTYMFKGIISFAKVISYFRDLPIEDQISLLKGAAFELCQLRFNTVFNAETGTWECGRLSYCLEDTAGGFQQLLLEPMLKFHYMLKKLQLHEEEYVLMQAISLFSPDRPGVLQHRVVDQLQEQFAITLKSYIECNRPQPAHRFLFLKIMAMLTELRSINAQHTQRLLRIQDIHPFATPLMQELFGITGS
Chain of human Peroxisome Proliferator-activated Receptor alpha (PPARa), PPARA (gene 5465) (Q07869 whole entry, looked up): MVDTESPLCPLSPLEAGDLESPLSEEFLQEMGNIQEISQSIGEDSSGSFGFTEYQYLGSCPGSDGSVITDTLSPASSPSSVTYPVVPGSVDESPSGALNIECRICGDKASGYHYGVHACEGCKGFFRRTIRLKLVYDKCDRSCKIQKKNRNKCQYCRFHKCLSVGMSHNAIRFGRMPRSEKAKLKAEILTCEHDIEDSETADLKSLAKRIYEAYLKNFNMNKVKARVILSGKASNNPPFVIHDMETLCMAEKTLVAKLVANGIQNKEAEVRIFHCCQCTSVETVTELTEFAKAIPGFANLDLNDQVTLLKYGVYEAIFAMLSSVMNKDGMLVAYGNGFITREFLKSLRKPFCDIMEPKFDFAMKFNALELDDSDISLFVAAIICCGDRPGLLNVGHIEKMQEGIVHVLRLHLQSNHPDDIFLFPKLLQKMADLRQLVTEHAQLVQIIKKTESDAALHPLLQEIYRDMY

As usually defined, the AC50 is the midpoint of the concentration-response curve, whichever way the signal moves. In the case of `O=S(=O)(c1ccc(Cl)cc1)c1cc(Cl)c(Cl)cc1Cl`, the compound was called inactive in [1], in assay [2], in [3], in assay [5], in [6] and in assay [7]. In addition, the outcome in [9], in assay [10], in assay [11] and in [12] was inactive. Further, the AC50 in assay [4] was 10.4 µM (active); in [8], 6.4 µM (active); in assay [13], 5.2 µM (active); in [14], 7.66 µM (active); in assay [15], 1.25 µM (active).
Regarding `Nc1cccnc1`, the compound was called inactive in assay [1], in assay [2], in assay [3], in [4], in assay [5] and in assay [6]. Moreover, the result in [16], in [11] and in assay [14] was inactive.
For `N#CCCC(Br)(C#N)CBr` (stereo not drawn), the AC50 in assay [1] is 54.3 µM (active); in assay [3], 33.4 µM (active); in [5] it was 50 µM (active); in assay [6], 52.8 µM (active); in assay [7] it was 7.47 µM (active); in [8] it was 5.36 µM (active). Further, the AC50 in [9] is 7.92 µM (active); in [10], 8.6 µM (active); in [12], 11 µM (active); in [13], 1.28 µM (active). Moreover, the compound was classed as inactive in [2], in [4], in [16] and in assay [14].
`Cc1ccc(OP(=O)(Oc2ccc(C)cc2C)Oc2ccc(C)cc2C)c(C)c1`: the call in assay [1], in assay [2], in assay [5], in [6], in [7] and in [8] was inactive. Also, the outcome in [9], in assay [10], in assay [11] and in [12] was inactive. Besides, the AC50 is 25.9 µM (active) in assay [3]; 12.3 µM (active) in assay [4]; 6.87 µM (active) in assay [13]; 1.3 µM (active) in assay [14]; 0.0821 µM (active) in assay [15].
